# Most compounds without a hit are left out; they make up all but 19% or so of the library.
# HT1080 IDH1KD tx – toxicity to HT-1080 IDH1 knockdown cells (counter line); HT-1080 IDH1 knockdown viability, ATP luminescence, 48 h; Potency, µM (top dose mostly 46.1 µM), for inactives: at the top dose activity, negative = toxicity, usual class: cytotoxic; 360,000 compounds, 2% hits; AID 686971;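 further: potency means the concentration at half of the fitted maximal effect; 0% = DMSO wells and -100% = cell-free medium wells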
#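 Using the IDH1-knockdown HT-1080 line run in the same batch and compound series as the NT line, viability after 48 h at 37 °C was determined by CellTiter-Glo luminescence and expressed as % activity.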
# IL-1B inflam inh – inflammasome signaling inhibition, IL-1 beta readout. THP-1 LPS/ATP IL-1B secretion, AlphaLISA, 16 h; stronger effect = lower value. activity change, % at 57.5 µM. 360,000 compounds, 4.7% hits. AID 743279; in the data active means activity change below about -50%; inconclusive means mostly about -30% to -49%
#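 Secreted IL-1B measured by AlphaLISA bead assay after 16 h compound exposure of THP-1 cells; compounds (final up to 57.5 uM) added 1 h before LPS (250 ng/mL) and ATP (1.25 mM) stimulation; lower signal means less secretion.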
# HT1080-NT tox – kills 2HG-producing HT-1080-NT fibrosarcoma cells; HT-1080-NT fibrosarcoma viability, CellTiter-Glo ATP luminescence, 48 h; Potency, µM (titrated, usually from 46.1 µM), for inactives: top-dose activity, negative = less viability, actives largely listed as cytotoxic; 360,000 compounds, 1.6% hits; AID 686970;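 further: NT is the 2HG producing partner of a matched IDH1 knockdown line; potency means the concentration at half of the fitted maximal effect; 0% = DMSO-treated cells and -100% = media-only wells without cells; nearly all actives have a fitted effect of over 55% in size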
#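 Luminescent CellTiter-Glo readout after 48 hours of compound exposure at 37 degrees C defined viability of HT-1080-NT cells. Activity was normalized to DMSO wells and cell-free media wells; concentration-response curves were fitted and assigned curve classes.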
# DT40 TDP1 no CPT – qHTS for Inhibitors of human tyrosyl-DNA phosphodiesterase 1 (TDP1): qHTS in cells in absence of CPT | Potency, µM (titrated, usually from 46.2 µM), for inactives: top-dose activity change, negative = growth inhibition, usual class: inhibitors | AID 686978, 2013 | DT40 Tdp1-/- hTDP1 cells, no CPT, ATP luminescence, 48 h | 420,000 compounds, 15% hits; further: potency means the concentration at half of the fitted maximal effect; nearly all actives have a fitted effect of over 55% in size
#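 Seeded 400 DT40-hTDP1 cells/well (vehicle DMSO, no 20 nM CPT); pinned compounds; ≥48 hr at 37 °C; CellTiter-Glo luminescence as viability measure.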
# DT40 TDP1 CPT – growth inhibition of DT40 Tdp1-/-;hTDP1 cells with camptothecin (screen for TDP1 inhibitors); Potency, µM (highest dose often 46.2 µM), without a hit: at the highest dose activity change, negative = growth inhibition, actives largely listed as inhibitors; AID 686979; chicken DT40 Tdp1-/-;hTDP1 cells + 20 nM CPT, ATP luminescence, 48 h; 420,000 compounds, 12% hits; further: potency means the concentration at half of the fitted maximal effect; nearly all actives have a fitted effect of over 55% in size
#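 Chicken DT40 Tdp1-/- cells complemented with human TDP1, 400 cells/well, exposed to compounds plus 20 nM camptothecin for at least 48 h at 37 C; viability read as ATP content by CellTiter-Glo luminescence.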
# Active calls of the source: *; ? = inconclusive; / = not tested or not shown. Unless noted, the call rests on the fitted dose curve; in most records, active means well fitted curve in the direction sought with a large enough effect; inconclusive means small, poorly fitted or top-dose-only effect, or another doubt; inactive means no such curve, though single readings can be large; an effect the other way counts as inactive or inconclusive. Unless noted, on the % scale 0 is the no-effect control and ±100 the full control effect.
SMILES,HT1080 IDH1KD tx,IL-1B inflam inh,HT1080-NT tox,DT40 TDP1 no CPT,DT40 TDP1 CPT
COc1ccccc1C(=O)NCC(=O)NCCC(c1ccccc1)c1ccccc1,-5.4%,5.2,0.0%,16.4µM*,14.6µM*
CCOCCCNC(=O)CN1N=C(c2ccc(C)cc2)CCC1=O,-5.1%,1.0,-0.2%,3.9%,-2.6%
O=C(CN(Cc1ccccc1Cl)C(=O)c1csnn1)NC1CCCC1,-17.9%,-5.5,-6.0%,-25.4%,-2.6%
O=C(CCN1CCCCO1)N1CCCC(Nc2cccc(F)c2)C1 (centres undefined),13.3%,24.6,13.7%,1.5%,-3.7%
COc1cc2c(cc1OC)C(c1ccccc1)N(C(=O)c1cccc(S(C)(=O)=O)c1)CC2 (centres undefined),-0.1%,-17.9,-14.3%,?,-1.6%
CCOc1cccc(C(=O)Nc2cccc(-c3nc4ncccc4o3)c2C)c1,-5.5%,-63.3*,-9.4%,?,-8.4%
CC(C)=CC/C=C1\CCC(C(=O)O)C(C(=O)O)C1 (centres undefined),16.3%,27.9,20.8%,0.0291µM*,?
Cc1ccc(NS(=O)(=O)c2ccc(OCC(=O)NCc3ccncc3)cc2)cc1,1.4%,18.2,3.8%,-9.2%,-3.0%
CCOC(=O)c1c(NC(=O)CSc2ncnc3ccccc23)sc(C)c1C,8.9%,24.1,22.8%,14.6µM*,?
COc1ccc2sc(N(Cc3cccnc3)C(=O)C3CCCCC3)nc2c1,/,/,/,23.1µM*,13µM*
CCOC(=O)C1=C[C@@H](C(C)(C)C)N(S(=O)(=O)c2ccc(C)cc2)[C@H]1c1cccc(Cl)c1,18.4µM*,33.6,?,13µM*,14.6µM*
COc1cccc2c3cccc(OC)c3c3[nH]cnc3c12,20.6µM*,-101.8*,-26.0%,7.31µM*,?
Cc1ccc2cc([N+](=O)[O-])ccc2n1,10.3%,6.9,13.4%,-3.2%,1.2%
COc1ccc(CC(=O)NNS(=O)(=O)c2ccccc2[N+](=O)[O-])cc1OC,4.7%,-10.3,10.9%,-18.1%,7.0%
COC(=O)c1sc(N)nc1CCNC(=O)OC(C)(C)C,17.5%,25.1,17.9%,-9.8%,9.0%
Cc1cccn2c(=O)c(/C=C(\C#N)C(=O)NCc3ccco3)c(N3CCCCCC3)nc12,-20.8%,-29.3,-19.1%,?,?
CNc1nc(Cl)c(SC)c(NCc2ccc(F)cc2)n1,-2.3%,0.0,-3.2%,?,?
Cc1ccc2[nH]c(O)c(N=NC(=O)CCc3ccccc3)c2c1Br,2.9%,-87.5*,-5.8%,?,16.4µM*
CCc1ccc2c(c1)NC(=O)C2(C)Cc1ccc(C(F)(F)F)o1 (centres undefined),?,3.8,-29.3%,?,23.1µM*
O=C(Cn1cnc2ccccc21)NC(c1ccccc1)c1ccccc1,?,-16.9,-20.4%,-33.5%,?
COc1ccc(OC)c(-c2nc(C(=O)NC3CCN(Cc4ccccc4)CC3)cc3c2[nH]c2ccccc23)c1,?,-14.6,?,11.6µM*,10.3µM*
COc1cccc(CN2CC(C(=O)NCc3ncc(C)[nH]3)CCC2=O)c1 (centres undefined),5.9%,-0.5,0.9%,-10.7%,3.6%
O=C(CCCN1C(=O)C(c2ccccc2)Oc2cccnc21)NCc1ccccc1F (centres undefined),-0.1%,-22.4,-0.6%,?,16.4µM*
COc1ccc2cc(-c3[nH]ncc3CN3CCCCO3)ccc2c1,-11.9%,6.8,-15.7%,?,?
CCCC1(c2ccsc2)NC(=O)NC1=O (centres undefined),0.0%,0.0,-3.7%,-19.9%,3.0%
CC1=C(C#N)C(Nc2ccc(Cl)cn2)(C(F)(F)F)C(=O)N1 (centres undefined),-1.9%,16.0,2.4%,-19.0%,-7.2%
O=C(Nc1cccc(S(=O)(=O)N2CCOCC2)c1)C1=NN(c2ccccc2)C(=O)CC1,-8.1%,41.4,-10.9%,14.3%,-4.8%
CC(=O)C(N=Nc1ccccc1)(Sc1nnc(-c2ccccc2)n1-c1ccccc1)C(C)=O,-29.7%,-4.9,-27.6%,16.4µM*,?

# Screens as filed in PubChem BioAssay.
